The campaign covered roughly 330,000 compounds. About 1,400 (0.42%) were called active.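 Rule for the calls: active = plate passing quality check with inhibition over a set limit, or well fluorescence over plate mean plus 4 SD; inactive = the rest.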 Only a selection was taken, and actives are over-represented in it overall.

This experiment is described as follows: antifungal drug efflux pump blockers, triplex strains – S. cerevisiae, Nile Red, multiplex, primary screen (AID 485275).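 Note: Nile Red retained in pooled yeast measured as flow cytometry median fluorescence; 0% = buffer negative control and 100% = Enniatin B positive control; higher means more Nile Red kept so more efflux inhibition.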 The note with it: S. cerevisiae Candida pump triplex, at 10 µM, hits give high values.
The term inhibition denotes the change of the read-out against control, counted positive when it falls. Turning to `CN1CCC(N(C)Cc2cccnc2)CC1`, the inhibition is 0.12% (inactive).

As to `CCN(CC)c1ccc([N+](=O)[O-])c2cccnc12`, the inhibition is 1.08% (active).

Regarding `c1cc2c(cc1CCNC1CCCCCC1)OCO2`, the inhibition is 0.08% (inactive).

Take `CCN1CC2C3CCC(C)(O3)C2C1` (stereo not given): the inhibition was -0.18% (inactive).

Regarding `O=[N+]([O-])c1cnc2ccc3ccccc3c2c1`, the inhibition is 0.41% (active).

With `Clc1ccc2nc3c(c(-c4ccccc4)c2c1)CNCC3`, the inhibition is -0.17% (inactive).

For `Cc1ccc(-n2c(-c3ccc([N+](=O)[O-])cc3)nc3ccccc3c2=O)cc1`, the inhibition is -0.08% (inactive).

Take `COC(=O)C1=C(c2ccc(Cl)c(C(F)(F)F)c2)C[C@@H]2CC[C@H]1N2C(=O)NC1CC1`: the inhibition was -0.03% (inactive).

On to `CN(c1ccccc1)c1ccc([N+](=O)[O-])c2nonc12`, for which the inhibition is -0.18% (inactive).

As to `C/C(=N/O)c1ccc2ccc3ccccc3c2c1`, the inhibition was 0.16% (inactive).

Source of the values: PubChem BioAssay AID485275 (NMMLSC, 2010).
